SMILES strings stand for the structures. Records with an inconclusive call do not appear. Where a call stands in place of a potency, no number is given. A number with no mark means an inactive call. Activity calls are given as the source filed them. Calls come from the whole dose curve; as a rule, active = well fitted cell-killing curve with a large enough effect in the repeat runs; inconclusive = weak or mixed curves, or effect the other way; inactive = no such curve, though single readings can be large or run the other way.

Our source for the Potency and viability change, negative = cytotoxic values is PubChem BioAssay (Tox21).

A short description of this experiment: qHTS assay to identify small molecule antagonists of the glucocorticoid receptor (GR) signaling pathway - cell viability counter screen (AID 720693). Note: nearly all actives have a fitted effect of over 55% in size. The settings on record: GR-bla HeLa viability, CellTiter-Glo luminescence, 18 h, with 5 nM dexamethasone present; series mostly up to 58.5 µM. The source says:
National Center for Advancing Translational Sciences [NCATS]
NIH Chemical Genomics Center [NCGC]
U.S. Environmental Protection Agency [EPA]
National Institutes of Environmental Health Sciences [NIEHS]
National Toxicology Program [NTP]
U.S. Food and Drug Administration [FDA]
The Glucocorticoid receptor (GR) is one of the members of the nuclear receptor family of ligand-dependent transcription factors. GR plays a critical role in carbohydrate, protein and lipid metabolisms and programmed cell death. CellSensor GR-bla HeLa cell line (Invitrogen) contains a beta-lactamase reporter gene under the control of the glucocorticoid response element stably integrated into HeLa cells, a cervical cancer cell line that expresses glucocorticoid receptor. The activation of the reporter gene under culture conditions can be detected by fluorescence intensity. This cell line has been used to screen the Tox21 10K compound library and to identify the compounds that inhibit the GR signaling. The cytotoxicity of the Tox21 compound library against the GR-bla HeLa cell line was tested in parallel by measuring the cell viability using CellTiter-Glo assay in the same wells.
Tox21 Assay Protocol Summary:
The GR-bla HeLa cells were dispensed at 1500 cells/5 ul/well in 1536-well black wall/clear bottom plates using a Multidrop Combi (ThermoFisher Scientific, Waltham, MA) dispenser. After the assay plates were incubated at a 37 C/5% CO2 incubator for 4 hours, 23 nL of compounds dissolved in DMSO, positive controls or DMSO only was transferred to the assay plate by a pintool station (Kalypsys, San Diego, CA), followed by addition of 1 uL of dexamethasone (5 nM, final concentration in the well). The plates were incubated at 37 C for 18 hours. After 1 uL of LiveBLAzerTM B/G FRET substrate was added using a Flying Reagent Dispenser (Aurora Discovery, San Diego, CA), the plates were incubated at room temperature (RT) for 2 hours, and fluorescence intensity was measured by an Envision plate reader (PerkinElmer, Shelton, CT). After measurement of bla assay, 3 ul CellTiter-Glo (Promega, Madison, WI) was added to measure the cytotoxicity and the plates were then incubated at RT for 30 min. The luminescence was measured using a ViewLux (Perkin Elmer) plate reader.
`Cl/C=C/CCl`: the Potency result was “inactive”.
On the same count and under the same terms, the result for `C=CC1(C)OC(=O)N(c2cc(Cl)cc(Cl)c2)C1=O` (stereo not given) reads “inactive”; that for `c1ccc2c(c1)CCNC2`, “inactive”; that for `CC(C)(C)NC[C@H](O)c1ccc(O)cc1Cl`, “inactive”.
Same read-out and setting: the result for `O=C(Cl)OCc1ccccc1` reads “inactive”.
In the case of `CCOP(=S)(OCC)Oc1ccc(Cl)cc1Cl`, the Potency entry is “inactive”.
Still for that read-out and setting: to `CCC1(c2cccc(O)c2)CCCCN(C)C1` (stereo not given) belongs “inactive”; to `COc1ccc2c(C(=O)c3ccc(Cl)cc3)c(C)n(CC(=O)O)c2c1`, “inactive”; to `CCCCOC(C)=O`, “inactive”.
Consider `CS(=O)(=O)c1ccc(C(=O)C2C(=O)CCCC2=O)c(Cl)c1COCC(F)(F)F`, for which the Potency entry is “inactive”.
Consider `O=C(Cl)CCl`, for which the Potency result is “inactive”.
On the same count and under the same terms, the result for `CCN[C@H](C)Cc1cccc(C(F)(F)F)c1` reads “inactive”; that for `COc1ccccc1OC`, “inactive”.
On the same count and under the same terms, to `CS(=O)(=O)Cl` belongs “inactive”.
For the compound `Clc1cc2c(cc1Cl)Oc1cc(Cl)c(Cl)cc1O2`, the viability change, negative = cytotoxic is -0.875% [at 0.284 µM].
Take `COc1ccc(CN2CCNCC2)c(OC)c1OC`: the Potency entry is “inactive”.
Same read-out and setting: to `CCN(CC)CCOC(=O)C(O)(c1ccccc1)c1ccccc1` belongs “inactive”.
As for `C[C@H]1CCCC(=O)CCC/C=C/c2cc(O)cc(O)c2C(=O)O1`, the Potency entry is “inactive”.
With `Cc1ccc2c(c1)C1CN(C)CCC1N2` (stereo not given), the Potency entry was “inactive”.
`CCOC(=O)NC(C)(C)Cc1ccc(Cl)cc1`: the Potency result is “inactive”.
For `CCC(=O)OC1(c2ccccc2)CCN(C)CC1`, the Potency entry is “inactive”.
`O=C(O)c1c(Cl)ccc2cc(Cl)cnc12`: the Potency entry was “inactive”.
On the same count and under the same terms, the result for `CN(C)C1CCCCC1` reads “inactive”; that for `O=C(NC(O)C(Cl)(Cl)Cl)NC(O)C(Cl)(Cl)Cl` (stereo not given), “inactive”; that for `C/C=C/CC#N`, “inactive”.
The same measure, in the same setting: the result for `BrCc1ccc(Br)cc1` reads “inactive”; that for `CCOP(=O)(CN(CCO)CCO)OCC`, “inactive”.
For the compound `O=P(O)(O)c1ccccc1`, the Potency entry was “inactive”.
Same read-out and setting: the result for `COC(=O)c1ccccc1CS(=O)(=O)NC(=O)Nc1nc(OC)cc(OC)n1` reads “inactive”.
Same read-out and setting: to `O=C(CCl)NCO` belongs “inactive”.
Same read-out and setting: to `CNC(=O)O/N=C(/CSC)C(C)(C)C` belongs “inactive”.
In the case of `N#CC(Br)(Br)C(N)=O`, the Potency entry was “inactive”.
On the same count and under the same terms, to `CCC(=O)c1ccc(Cl)cc1` belongs “inactive”; to `CCOC(=O)N(C)N=O`, “inactive”.
For the compound `C=C(Cl)CCl`, the Potency result is “inactive”.
Still for that read-out and setting: the result for `CC#Cc1cc(C)nc(Nc2ccccc2)n1` reads “inactive”; that for `O=C(NC(=O)c1c(F)cccc1F)Nc1cc(Cl)c(F)c(Cl)c1F`, “inactive”; that for `CCOC(=O)CC(SP(=S)(OC)OC)C(=O)OCC` (stereo not given), “inactive”.
The same measure, in the same setting: to `[O-][Br+2]([O-])O` belongs “inactive”.
Still for that read-out and setting: to `CC(C)NCC(O)c1ccc([N+](=O)[O-])cc1` (stereo not given) belongs “inactive”.
